# Screens (PubChem)
# Most compounds without a hit are left out; they make up all but 3.7% or so of the library.
# GPR7 antag: antagonists of human GPR7 (neuropeptides B/W receptor 1). AID 1861. GPR7-expressing cells, fluorescence antagonist assay. hit rate 1.1% among 290,000. inhibition, % at 4.4 µM; in the data active means inhibition above about 16%, passing the limit was not always enough;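 further: cells stimulated with the agonist NPW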
# Target sequence (P48145 whole entry, looked up): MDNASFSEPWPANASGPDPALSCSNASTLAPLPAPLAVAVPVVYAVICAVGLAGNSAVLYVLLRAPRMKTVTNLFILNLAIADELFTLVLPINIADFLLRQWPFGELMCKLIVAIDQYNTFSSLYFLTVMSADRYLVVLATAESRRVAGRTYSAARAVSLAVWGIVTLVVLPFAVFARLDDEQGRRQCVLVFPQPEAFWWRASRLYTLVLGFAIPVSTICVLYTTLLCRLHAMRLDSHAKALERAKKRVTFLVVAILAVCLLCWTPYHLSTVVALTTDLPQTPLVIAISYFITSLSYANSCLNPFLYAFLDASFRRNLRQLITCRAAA
# CHT PAM: allosteric activators of human choline transporter CHT; Q9GZV3; CHT-expressing cells, membrane potential dye, choline EC20; hits give high values; LV-AA mutant CHT in HEK293 cells; B-score at 10 µM; hit rate 0.49% among 310,000;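 active means initial fluorescence not abnormally high and integrated response B-score, plate-corrected, over 3 SD above library mean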
# ANO1 activ: activators or potentiators of mouse TMEM16A chloride channel; Q8BHY3; HEK293 TMEM16A/YFP-H148Q/I152L, iodide quench fluorescence; hits give low values; B-score at 10 µM; hit rate 0.3% among 340,000; AID 623877;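 active means fluorescence-ratio B-score plate-corrected deviation score at least 3 library SD below zero, with starting fluorescence score within 5 deviations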;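 further: channel opened by trigger with iodide after compound preincubation; score built on the fluorescence ratio of max minus min over baseline; more negative score means more quench and so TMEM16A activation or potentiation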
# Kir21 block: Kir2.1 (mouse) channel inhibition; B-score at 10 µM; HEK293-Kir2.1, FluxOR thallium flux fluorescence; hits give low values; AID 1672; hit rate 0.85% among 310,000; P35561;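 active means fluorescence ratio B-score at or below minus 3 SD of library scores, with starting-brightness B-score within 2 SD, cut at about -4.2 in these data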;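 further: channel flux triggered by added potassium and thallium sulfate stimulus; B-score of peak minus minimum fluorescence over baseline after thallium stimulus; more negative B-score means stronger Kir2.1 block with less thallium influx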
# ANO1 block: inhibitors of mouse TMEM16A calcium-activated chloride channel. Q8BHY3. HEK293 TMEM16A/YFP iodide influx fluorescence, ionomycin. normalized B-score (activity score, 25-100; higher = stronger inhibition) at 10 µM. hit rate 1.2% among 310,000;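 active means ratio plate-corrected score three or more library SD toward inhibition, starting fluorescence score within five deviations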;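 further: score derived from kinetic fluorescence span divided by baseline fluorescence per well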
# CHT inh: inhibits the human high affinity choline transporter. hit rate 0.86% among 310,000. CHT-expressing cells, membrane potential dye, choline response; hits give low values. Q9GZV3. AID 488975. B-score at 10 µM;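 active means B-score over 3 SD under the library average, and starting fluorescence ratio not unusually high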;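 further: choline stimulus applied at its EC90 after an EC20 pre-addition; B-score computed on integrated fluorescence ratio after choline addition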
# Hits are given with their value; – = inactive; · = no result given.
SMILES,GPR7 antag,CHT PAM,ANO1 activ,Kir21 block,ANO1 block,CHT inh
C#CCN(C)Cc1ccccc1,–,–,–,–,–,–
CC(C)Cn1c(SCC(=O)NC(=O)NC2CCCC2)nc2ccccc21,–,–,–,–,25,–
C/C(=N\N=C(N)N)c1cc(Cl)ccc1Cl,–,–,–,-5.75,–,–
CCC1CCCCN1CCCNC(=O)c1ccc2c(=O)n(Cc3ccc(OC)cc3)c(=O)[nH]c2c1 (stereo not drawn),–,–,–,–,–,–
CCOC(=O)NC(NC(=S)Nc1ccc(OCC)cc1)C(Cl)(Cl)Cl (stereo not drawn),–,–,–,–,–,–
Cc1cc(OCC(=O)OCC(=O)NCc2ccco2)ccc1Cl,·,–,–,–,–,–
COc1cccc(OC)c1C(=O)Nc1cccc2c1CCCC2,–,–,–,–,–,–
CCOc1ccc(S(=O)(=O)NCc2ccncc2)cc1,21,–,–,–,25,–
Cc1cc(=O)oc2cc(OC(=O)c3ccco3)ccc12,–,·,–,-12,·,·
O=C(/C=C/c1ccc([N+](=O)[O-])s1)N1CCCCC1,–,–,–,–,–,–
CC(C)(C)c1ccc(C(=O)c2c[nH]c(C(=O)NCc3cccs3)c2)cc1,–,–,-8.1,–,–,–
COc1cc2cc(CN(CCc3cccc(C)c3)C(=S)NCCCN3CCOCC3)c(=O)[nH]c2cc1OC,–,–,–,–,–,–
CCOC(=O)C1(CCc2ccccc2)CCN(Cc2ccc(O)cc2)CC1,–,–,–,-4.5,–,–
OCC1(Cc2cccc(C(F)(F)F)c2)CCN(Cc2cc3ccccc3o2)CC1,–,–,–,–,–,–
CCOc1cc(C(c2c(O)nc(SC)[nH]c2=O)c2c(O)nc(SC)[nH]c2=O)ccc1O,·,–,–,–,–,–
Clc1cccc2c1Sc1ccccc1CC2N1CCNCC1 (stereo not drawn),58,–,–,-9.7,–,–
CN(C)CCCN(C(=O)CCc1ccccc1)c1nc2ccc(F)cc2s1,–,–,–,-4.9,–,–
Cc1onc(-c2ccccc2)c1C(=O)NCCCc1ccccc1,·,·,–,·,·,·
CC(C)Cn1c(N)c(C(=O)COC(=O)CCc2nc3ccccc3c(=O)[nH]2)c(=O)n(C)c1=O,·,·,–,·,·,·
COc1ccc(CCNC(=O)CCc2cc(OC)c(OC)c(OC)c2)cc1OC,–,–,·,–,–,–
OC1(c2cccc(C(F)(F)F)c2)CCN(c2ncnc3c2[nH]c2ccccc23)CC1,–,–,–,–,100,–
Cn1c(-c2cccc(Br)c2)cnc1NCc1ccccc1O,–,–,–,-6.2,–,–
FC(F)(F)c1cnc(NNC(=S)Nc2ccc(Cl)cc2)c(Cl)c1,–,–,–,–,25,–
C=C[C@@]1(C)CC(=O)[C@]2(O)[C@@]3(C)[C@@H](O)CCC(C)(C)[C@@H]3[C@H](O)[C@H](OC(C)=O)[C@@]2(C)O1,·,–,–,–,–,-6.4
COc1ccc(N2CCN(C(=O)C3CCN(C(=O)c4cccc(Cl)c4)CC3)CC2)cc1,–,–,–,–,–,–
SMILES,GPR7 antag,CHT PAM,ANO1 activ,Kir21 block,ANO1 block,CHT inh
Cc1ccccc1CNC(=O)CCC(=O)N1CCOc2ccc(Cl)cc21,–,–,–,–,–,–
CCOC(=O)c1ccccc1NC(=O)C1CC(=O)N(c2ccccc2)C1 (stereo not drawn),–,–,–,–,–,–
C/C(=N\NC(=O)c1nnn(-c2nonc2N)c1C)c1ccc(-c2ccccc2)cc1,19.7,–,–,–,–,–
Cc1ccc(NC(=O)c2cnc(N3CCN(c4ccccn4)CC3)c3ccccc23)c(Br)c1,26,–,–,–,–,–
CN(C)Cc1c(-c2ccc(Cl)cc2)nc2ccc(Cl)cn12,–,–,–,–,–,–
c1ccc(SCCOCCN2CCc3ccccc3C2)cc1,–,–,–,-5.4,–,–
Cc1cccc(NC(=O)C(Cc2ccccc2)c2nn[nH]n2)c1C (stereo not drawn),–,–,–,–,–,–
COc1ccccc1OCC(=O)n1cc(C(=O)c2cc(Cl)cc(Cl)c2O)cn1,–,–,–,–,–,–
CCN(CC)S(=O)(=O)c1ccc(/C=C/C(=O)Nc2c(C)n(C)n(-c3ccccc3)c2=O)cc1,–,–,–,–,–,–
COc1ccc(C(=O)C(CN2CCOCC2)c2ccccc2)cc1F (stereo not drawn),35,·,–,–,·,·
CC(=O)NC(c1ccccc1)c1c(O)ccc2ccccc12 (stereo not drawn),–,–,-6.5,–,–,–
CC(C)(C)c1ccc(-n2nc(C#N)c(Cl)cc2=O)cc1,84,·,–,–,·,·
CCC(C)(C(=O)NC1CCCCC1)N(Cc1ccco1)C(=O)c1cnccn1 (stereo not drawn),16,–,–,–,–,–
CCOC(=O)C1CCCN(C(=O)C(C)Oc2ccc(Cl)cc2Cl)C1 (stereo not drawn),–,–,–,-4.7,–,–
O=C(NCCN1CCN(c2ccccc2F)CC1)C1CCCN(S(=O)(=O)c2cnc[nH]2)C1 (stereo not drawn),–,–,-18,–,–,–
O=C(c1ccc(OC2CCN(Cc3ccc(F)cc3)CC2)cc1)N1CCCC1,–,–,–,-4.2,–,–
COC(=O)c1ccc(C)c(NC(=O)CSc2sc3c(O)cc(=O)[nH]c3c2C#N)c1,–,–,–,–,–,–
CCC(C)(C)NC(=O)/C=C/c1cnc2ccccc2n1,–,–,–,–,–,–
COc1ccc(C(=O)N/C(=C\c2ccc3c(c2)OCO3)C(=O)N2CCOCC2)cc1,–,–,–,–,–,–
Cc1ccc(S(=O)(=O)NCc2ccncc2)cc1,–,–,–,–,–,–
Cc1ccc(NC(=O)Nc2ccc(Cl)cn2)cc1,–,·,-5.9,–,·,·
Cc1cc(F)ccc1S(=O)(=O)N1CCCOC1CNC(=O)C(=O)NCc1ccncc1 (stereo not drawn),–,–,–,–,–,–
O=C1C(F)=CC(COC(c2ccccc2)(c2ccccc2)c2ccccc2)OC1n1cc(F)c(=O)[nH]c1=O (stereo not drawn),·,·,-13,·,·,·
CC1(C)C2C/C(=N\O)C(C)(/[N+]([O-])=C/c3cccc([N+](=O)[O-])c3)CC21 (stereo not drawn),–,–,–,–,–,–
Nc1cc(N)nc(SCC(=O)NC(=O)NC2CCCC2)n1,·,·,–,·,·,·
CCc1ncc(C)[nH]1,–,–,·,–,–,–
CC(C)C[C@H](NC(=O)c1nc[nH]c1C(=O)NCC(=O)OCc1ccccc1)C(=O)OC(C)(C)C,–,–,-15,–,–,–
c1ccc(OCCCCN2CCCCC2)cc1,–,–,–,–,–,–
OCCN1CCN(CCCN2c3ccccc3Sc3ccc(Cl)cc32)CC1,–,–,–,-5.6,–,–
Cc1ccc(NC(=S)NCc2ccc(F)cc2)c(C)c1,–,–,–,–,–,–
